This is an account of results in PubChem BioAssay (Tox21).

The structures appear in SMILES notation. Records with an inconclusive call do not appear. Entries that show only a call come without a potency. Active and inactive are the calls of the source. Calls come from the whole dose curve.

One assay in a line: G protein-coupled receptor (GPCR) small molecule agonists, calcium flux assay: HEK293 wild type cell line counter screen (AID 1920065). Note: potency is the fitted concentration of half-maximal effect. The note with it: HEK293 WT calcium flux, fluorescence, agonist mode; series mostly up to 57.6 µM. The procedure, abridged:
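Counter-screen of the Tox21 10K library for non-specific calcium release: dye-loaded cells received compounds in DMSO and were monitored by kinetic fluorescence (480/540 nm, 3 min). Fifteen concentrations, run in triplicate.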
(In general: Calcium flux is commonly read through the fluorescence of an indicator in the cells.)
With `N#Cc1sc2c(=O)c3ccccc3c(=O)c=2sc1C#N`, the Potency entry was “inactive”.
As to `C=CC(=O)OCC`, the Potency result is “inactive”.
Same read-out and setting: the result for `Cc1c(Cl)c(=O)oc2cc(OP(=O)(OCCCl)OCCCl)ccc12` reads “inactive”; that for `O=C(CBr)Nc1ccc(Cl)cc1C(=O)c1ccccc1F`, “inactive”.
On the same count and under the same terms, the result for `CC1=NNC(=O)N(/N=C/c2cccnc2)C1` reads “inactive”; that for `[O-][Cl+3]([O-])([O-])O`, “inactive”; that for `CCn1cc[n+](C)c1` (tested in a mixture with another compound), “inactive”.
In the case of `CCOC(=O)C(Cl)Cc1cc(-n2nc(C)n(C(F)F)c2=O)c(F)cc1Cl` (stereo not given), the Potency entry was “inactive”.
On the same count and under the same terms, the value for `COc1ccc(C(=O)c2c(C)n(CCN3CCOCC3)c3ccccc23)cc1` was “inactive”.
Same read-out and setting: the result for `CSC(C)(C)/C=N/O` reads “inactive”.
Still for that read-out and setting: the value for `C=CCC1(C(C)CC)C(=O)NC(=O)NC1=O` (stereo not given) was “inactive”; that for `CCOP(=O)(SC(C)CC)N1CCSC1=O` (stereo not given) was “inactive”.
Regarding `CCOP(=S)(OCC)Oc1cc(-c2ccccc2)on1`, the Potency result was “inactive”.
As to `CCNP(=S)(OC)O/C(C)=C/C(=O)OC(C)C` (stereo not given), the Potency entry is “inactive”.
The same measure, in the same setting: the result for `COP(=O)(OC)O/C(C)=C/C(=O)N(C)C` reads “inactive”; that for `CCOC(=O)CCN(SN(C)C(=O)Oc1cccc2c1OC(C)(C)C2)C(C)C`, “inactive”.
The same measure, in the same setting: the value for `CN1C2CCC(C)(C)C1CC(OC(=O)C(O)(c1cccs1)c1cccs1)C2` (stereo not given) was “inactive”.
Same read-out and setting: the value for `O=C1OC(=O)C2C1C1(Cl)C(Cl)=C(Cl)C2(Cl)C1(Cl)Cl` (stereo not given) was “inactive”; that for `C[C@H](CN1CCOCC1)C(C(=O)N1CCCC1)(c1ccccc1)c1ccccc1` was “inactive”.
Regarding `NNCc1ccccc1`, the Potency result is “inactive”.
Take `ClC(Br)Br`: the Potency entry is “inactive”.
Still for that read-out and setting: the result for `C#CC(C)(C)O` reads “inactive”; that for `CCN1CCC2(CC1)COc1cc3c(cc12)N(C(=O)c1ccc(-c2ccc(-c4nnc(C)o4)cc2C)cc1)CC3`, “inactive”.
On the same count and under the same terms, the result for `CNC(=O)O/N=C(\C)C(C)S(C)(=O)=O` (stereo not given) reads “inactive”; that for `CCOC(=O)c1cn2nc(OP(=S)(OCC)OCC)cc2nc1C`, “inactive”; that for `CC(C)(c1ccc(O)c(-c2ccccc2)c1)c1ccc(O)c(-c2ccccc2)c1`, “inactive”.
With `CCC1(c2ccccc2)C(=O)N(COC)C(=O)N(COC)C1=O`, the Potency result was “inactive”.
Take `CCS(=O)(=O)CCSP(=O)(OC)OC`: the Potency entry is “inactive”.
Still for that read-out and setting: the value for `c1cc[n+]2c(c1)-c1cccc[n+]1CC2` was “inactive”.
Still for that read-out and setting: the result for `O=C(Nc1ccccc1-c1ccc(Cl)cc1)c1cccnc1Cl` reads “inactive”; that for `O=C(NC(O)C(Cl)(Cl)Cl)NC(O)C(Cl)(Cl)Cl` (stereo not given), “inactive”.
The same measure, in the same setting: the result for `CNC(=O)Oc1cccc(N=CN(C)C)c1` reads “inactive”.
For the compound `ClCc1ccccc1Cl`, the Potency entry is “inactive”.
On the same count and under the same terms, the result for `CCOP(=S)(OCC)Oc1nc(Cl)n(C(C)C)n1` reads “inactive”; that for `CCOP(=S)(OCC)Oc1ccc(Cl)cc1Cl`, “inactive”; that for `CC(C)O.CC(C)O.OCCN(CCO)CCO.OCCN(CCO)CCO.[Ti]`, “inactive”.
The same measure, in the same setting: the value for `CN(C)S(=O)(=O)N(SC(F)(Cl)Cl)c1ccccc1` was 38.9 µM (active); that for `CNC(=O)O/N=C(/CSC)C(C)(C)C` was “inactive”; that for `C/C=C/C=O` was “inactive”.
Still for that read-out and setting: the value for `CNC(=O)Oc1ccccc1C(C)C` was “inactive”.

A further assay is described as follows: p53 small molecule agonists, cell-based qHTS assay with rat liver microsomes (AID 1963578). The note with it: HCT-116 p53RE-bla, beta-lactamase ratio, 16 h; series mostly up to 66 µM. The procedure, abridged:
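p53RE-bla cells, 4,000/well, pre-incubated 5 h, then given compounds plus rat liver microsomes (0.5 mg/mL final) and NADPH (0.5 mg/mL final). Incubation 16 h at 37 C; beta-lactamase reporter read by LiveBLAzer fluorescence after 2 h at room temperature.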
A general note: In qHTS, concentration-response curves come from the screen itself.
`N#Cc1sc2c(=O)c3ccccc3c(=O)c=2sc1C#N`: the Potency result is “inactive”.
As to `O=C(CBr)Nc1ccc(Cl)cc1C(=O)c1ccccc1F`, the Potency entry is “inactive”.
On the same count and under the same terms, the result for `CCOC(=O)C(Cl)Cc1cc(-n2nc(C)n(C(F)F)c2=O)c(F)cc1Cl` (stereo not given) reads “inactive”; that for `COc1ccc(C(=O)c2c(C)n(CCN3CCOCC3)c3ccccc23)cc1`, “inactive”.
`C=CCC1(C(C)CC)C(=O)NC(=O)NC1=O` (stereo not given): the Potency result is “inactive”.
Same read-out and setting: the result for `C[C@H](CN1CCOCC1)C(C(=O)N1CCCC1)(c1ccccc1)c1ccccc1` reads “inactive”.
Regarding `CCN1CCC2(CC1)COc1cc3c(cc12)N(C(=O)c1ccc(-c2ccc(-c4nnc(C)o4)cc2C)cc1)CC3`, the Potency entry was “inactive”.
For the compound `CC(C)(c1ccc(O)c(-c2ccccc2)c1)c1ccc(O)c(-c2ccccc2)c1`, the Potency result is “inactive”.
The same measure, in the same setting: the result for `c1cc[n+]2c(c1)-c1cccc[n+]1CC2` reads “inactive”; that for `O=C(Nc1ccccc1-c1ccc(Cl)cc1)c1cccnc1Cl`, “inactive”; that for `CN(C)S(=O)(=O)N(SC(F)(Cl)Cl)c1ccccc1`, “inactive”.

The next assay can be described thus: p53 small molecule agonists, cell-based qHTS assay with human liver microsomes: qHTS cell viability counter screen (AID 1963579). Note: nearly all actives have a fitted effect of over 45% in size. Note: potency is the fitted concentration of half-maximal effect. The note with it: p53RE-bla HCT-116 viability, ATP luminescence, 16 h, HLM; series mostly up to 66 µM. The procedure, abridged: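 p53RE-bla cells, 4,000/well, dosed 5 hours after plating, with human liver microsomes (0.5 mg/mL final) plus NADPH (0.5 mg/mL final), 16 hours at 37 C. Viability read as CellTiter-Glo luminescence after 30 min at room temperature.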
As for `C=CC(=O)OCC`, the Potency entry was “inactive”.
Regarding `Cc1c(Cl)c(=O)oc2cc(OP(=O)(OCCCl)OCCCl)ccc12`, the Potency entry was “inactive”.
On the same count and under the same terms, the result for `CC1=NNC(=O)N(/N=C/c2cccnc2)C1` reads “inactive”; that for `[O-][Cl+3]([O-])([O-])O`, “inactive”; that for `CCn1cc[n+](C)c1` (tested in a mixture with another compound), “inactive”.
On the same count and under the same terms, the result for `CSC(C)(C)/C=N/O` reads “inactive”; that for `CCOP(=O)(SC(C)CC)N1CCSC1=O` (stereo not given), “inactive”; that for `CCOP(=S)(OCC)Oc1cc(-c2ccccc2)on1`, “inactive”.
Still for that read-out and setting: the result for `CCNP(=S)(OC)O/C(C)=C/C(=O)OC(C)C` (stereo not given) reads “inactive”; that for `COP(=O)(OC)O/C(C)=C/C(=O)N(C)C`, “inactive”.
For `CCOC(=O)CCN(SN(C)C(=O)Oc1cccc2c1OC(C)(C)C2)C(C)C`, the Potency result is “inactive”.
In the case of `CN1C2CCC(C)(C)C1CC(OC(=O)C(O)(c1cccs1)c1cccs1)C2` (stereo not given), the Potency entry is “inactive”.
The same measure, in the same setting: the result for `O=C1OC(=O)C2C1C1(Cl)C(Cl)=C(Cl)C2(Cl)C1(Cl)Cl` (stereo not given) reads “inactive”.
In the case of `NNCc1ccccc1`, the Potency entry is “inactive”.
On the same count and under the same terms, the result for `ClC(Br)Br` reads “inactive”.
Still for that read-out and setting: the result for `C#CC(C)(C)O` reads “inactive”.
Same read-out and setting: the result for `CNC(=O)O/N=C(\C)C(C)S(C)(=O)=O` (stereo not given) reads 316 µM (active).
`CCOC(=O)c1cn2nc(OP(=S)(OCC)OCC)cc2nc1C`: the Potency entry was “inactive”.
On to `CCC1(c2ccccc2)C(=O)N(COC)C(=O)N(COC)C1=O`, for which the Potency result is “inactive”.
Regarding `CCS(=O)(=O)CCSP(=O)(OC)OC`, the Potency entry was “inactive”.
Same read-out and setting: the value for `O=C(NC(O)C(Cl)(Cl)Cl)NC(O)C(Cl)(Cl)Cl` (stereo not given) was “inactive”.
The same measure, in the same setting: the result for `CNC(=O)Oc1cccc(N=CN(C)C)c1` reads “inactive”; that for `ClCc1ccccc1Cl`, “inactive”.
On the same count and under the same terms, the value for `CCOP(=S)(OCC)Oc1nc(Cl)n(C(C)C)n1` was “inactive”; that for `CCOP(=S)(OCC)Oc1ccc(Cl)cc1Cl` was 45.8 µM (active); that for `CC(C)O.CC(C)O.OCCN(CCO)CCO.OCCN(CCO)CCO.[Ti]` was “inactive”.
In the case of `CNC(=O)O/N=C(/CSC)C(C)(C)C`, the Potency entry was “inactive”.
Still for that read-out and setting: the value for `C/C=C/C=O` was “inactive”.
Still for that read-out and setting: the result for `CNC(=O)Oc1ccccc1C(C)C` reads “inactive”.
